Measurements as given in PubChem BioAssay (Tox21).
Results filed as inconclusive are left out. Where a call stands in place of a potency, no number is given. Some structures have more than one record in an assay (separate samples or runs), and their calls can disagree. Active and inactive are the calls of the source. Calls follow the shape of the dose curve; as a rule, active = well fitted cell-killing curve with a large enough effect in the repeat runs; inconclusive = weak or mixed curves, or effect the other way; inactive = flat fitted curve, though single readings scatter.

Assay: qHTS RealTime-Glo MT Cell Viability Assay in HepG2 cells - 40 hour (AID 1224870); also: nearly all actives have a fitted effect of over 50% in size
Details: RealTime-Glo luminescence; series mostly up to 76.8 µM
From the text: National Center for Advancing Translational Sciences [NCATS]
NIH Chemical Genomics Center [NCGC]
U.S. Environmental Protection Agency [EPA]
National Institutes of Environmental Health Sciences [NIEHS]
National Toxicology Program [NTP]
U.S. Food and Drug Administration [FDA]
Measure of cell viability is critical in the cell-base assay. Analysis of cell viability is necessary for the characterization of cell responses to cytotoxic drugs and environmental stress. A RealTime-Glo MT Cell Viability Assay to monitor cell viability in real time of continues cell culture during 40 hours of compound treatment was used to screen Tox21 10K library compounds in HepG2 cells. The RealTime-Glo MT Cell Viability Assay is a nonlytic, homogeneous, bioluminescent method to measure cell viability in real time using a simple, plate-based method. The assay involves adding NanoLuc luciferase and a cell-permeant prosubstrate to cells in culture. Viable cells reduce the proprietary prosubstrate to generate a substrate for NanoLuc luciferase. This substrate diffuses from cells into the surrounding culture medium, where it is rapidly used by the NanoLuc Enzyme to produce a luminescent signal. The signal correlates with the number of viable cells, making the assay well suited for cytotoxicity studies.
Tox21 Assay Protocol Summary:
The mixture of HepG2 cell suspension and reagents were dispensed at 600cells/6 ul/well in 1536-well tissue culture treated black solid bottom plates using a Multidrop dispenser. After the assay plates were incubated at a 37 C/5% CO2 incubator for 5 hours, 23 nL of compounds dissolved in DMSO, positive and negative controls was transferred to the assay plate by a pintool work station. The plates were incubated at 37 C for 40 hours. The luminescence intensity were measured at 0h, 8h, 16h, 24h, 32h and 40h time points using ViewLux plate reader during compound treatment.
Potency is read from the fitted curve at half-maximal effect.

| SMILES | Potency |
| --- | --- |
| O=C1CN(/N=C/c2ccc([N+](=O)[O-])o2)C(=O)N1 | inactive |
| O=C(O)CCCCCCCC(=O)O | inactive |
| O=c1cc[nH]c(=S)[nH]1 | inactive |
| N=C(N)c1ccc(OCCCCCOc2ccc(C(=N)N)cc2)cc1 | 54.7 µM (active) and inactive |
| CCCCCCCCCCCCCCCC(=O)O | inactive |
| O=C1NC(=O)c2ccccc21 | inactive |
| O=C(O)c1cccc([N+](=O)[O-])c1 | inactive |
| O=C(O)c1cccnc1 | inactive |
| CC(=O)OCC(COC(C)=O)OC(C)=O | inactive |
| NS(=O)(=O)c1cc(C(=O)O)c(NCc2ccco2)cc1Cl | inactive |
| NC(N)=NC(=O)c1nc(Cl)c(N)nc1N | inactive |
| O=C(c1ccccc1)C(O)c1ccccc1 (stereo not given) | inactive |
| CC(O)CN(CCN(CC(C)O)CC(C)O)CC(C)O (stereo not given) | inactive |
| Cc1ccccc1C(OCCN(C)C)c1ccccc1 (stereo not given) | inactive |
| CCCC(CCC)C(=O)O | inactive |
| O=C(O)CCC(=O)O | inactive |
| CCC1(c2ccccc2)C(=O)NCNC1=O | inactive |
| CCCNC(=O)NS(=O)(=O)c1ccc(Cl)cc1 | inactive |
| Cn1cc[nH]c1=S | inactive |
| Oc1ccc(/C=C/c2cc(O)cc(O)c2)cc1 | inactive |

| SMILES | Potency |
| --- | --- |
| COc1ccc2[nH]cc(CCNC(C)=O)c2c1 | inactive |
| O=C(O)/C=C\C(=O)O | inactive |
| O=NO | inactive |
| CNC[C@H](O)c1cccc(O)c1 | inactive |
| Cc1cc(=O)n(-c2ccccc2)n1C | inactive |
| CCCCOC(=O)CC(CC(=O)OCCCC)(OC(C)=O)C(=O)OCCCC | inactive |
| Cc1cc(=O)[nH]c(=S)[nH]1 | inactive |
| Cn1c(=O)c2[nH]cnc2n(C)c1=O | inactive |
| Cc1cn([C@H]2C[C@H](N=[N+]=[N-])[C@@H](CO)O2)c(=O)[nH]c1=O | inactive |
| CCCN(CCC)S(=O)(=O)c1ccc(C(=O)O)cc1 | inactive |
| O=S(=O)(O)c1ccc2cc(O)ccc2c1 | inactive |
| c1ccc2[nH]ccc2c1 | 3.41 µM (active) and inactive |
| CCCC(O)C(CC)CO (stereo not given) | inactive |
| O=C(c1ccccc1)c1ccccc1 | inactive |
| O=C(O)c1[nH]n(-c2ccc(S(=O)(=O)O)cc2)c(=O)c1N=Nc1ccc(S(=O)(=O)O)cc1 | inactive |
| Nc1ccc(C(=O)O)cc1 | inactive |
| O=C(O)CCCCC(=O)O | inactive |
| NC(=O)NC1NC(=O)NC1=O (stereo not given) | inactive |
| CC(C)[C@@H]1CC[C@@H](C)C[C@H]1O | inactive |
| NC(=O)c1ccccc1O | inactive |
